This note sets out measurements from ChEMBL document CHEMBL1961873, “Compounds: GSK PKIS; Assays: Nanosyn kinase panel” (2012).

Test [1] deals with T1, Tyrosine-protein kinase ITK/TSK (Homo sapiens) (UniProt Q08881).
T1 sequence (whole entry): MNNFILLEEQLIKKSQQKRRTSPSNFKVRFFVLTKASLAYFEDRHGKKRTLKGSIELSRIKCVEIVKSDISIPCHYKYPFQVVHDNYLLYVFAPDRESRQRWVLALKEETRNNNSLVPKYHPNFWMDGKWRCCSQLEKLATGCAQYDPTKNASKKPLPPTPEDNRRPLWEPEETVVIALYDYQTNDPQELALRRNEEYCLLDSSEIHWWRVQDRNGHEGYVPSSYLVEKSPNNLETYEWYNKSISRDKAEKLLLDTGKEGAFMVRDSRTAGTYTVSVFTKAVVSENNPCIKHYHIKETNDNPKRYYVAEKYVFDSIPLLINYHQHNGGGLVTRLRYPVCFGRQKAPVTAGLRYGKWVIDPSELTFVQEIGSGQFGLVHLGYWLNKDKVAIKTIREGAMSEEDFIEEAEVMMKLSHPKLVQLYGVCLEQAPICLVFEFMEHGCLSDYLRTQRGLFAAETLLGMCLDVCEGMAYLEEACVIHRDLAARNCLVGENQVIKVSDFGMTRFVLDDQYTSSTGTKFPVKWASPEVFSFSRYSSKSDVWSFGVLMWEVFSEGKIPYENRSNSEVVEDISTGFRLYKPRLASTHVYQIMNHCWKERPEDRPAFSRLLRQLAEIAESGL
Conditions: at 1 µM.

Test [2] deals with Tyrosine-protein kinase JAK1 (Homo sapiens) (UniProt P23458). The settings on record: at 0.1 µM.
Test [3] shares this target. The settings on record: at 1 µM.
Test [4] has as its target Tyrosine-protein kinase JAK2 (Homo sapiens) (UniProt O60674). Conditions: at 0.1 µM.
Test [5] shares this target. The settings on record: at 1 µM.
Test [6] addresses T2, Tyrosine-protein kinase JAK3 (Homo sapiens) (UniProt P52333).
T2 sequence (whole entry): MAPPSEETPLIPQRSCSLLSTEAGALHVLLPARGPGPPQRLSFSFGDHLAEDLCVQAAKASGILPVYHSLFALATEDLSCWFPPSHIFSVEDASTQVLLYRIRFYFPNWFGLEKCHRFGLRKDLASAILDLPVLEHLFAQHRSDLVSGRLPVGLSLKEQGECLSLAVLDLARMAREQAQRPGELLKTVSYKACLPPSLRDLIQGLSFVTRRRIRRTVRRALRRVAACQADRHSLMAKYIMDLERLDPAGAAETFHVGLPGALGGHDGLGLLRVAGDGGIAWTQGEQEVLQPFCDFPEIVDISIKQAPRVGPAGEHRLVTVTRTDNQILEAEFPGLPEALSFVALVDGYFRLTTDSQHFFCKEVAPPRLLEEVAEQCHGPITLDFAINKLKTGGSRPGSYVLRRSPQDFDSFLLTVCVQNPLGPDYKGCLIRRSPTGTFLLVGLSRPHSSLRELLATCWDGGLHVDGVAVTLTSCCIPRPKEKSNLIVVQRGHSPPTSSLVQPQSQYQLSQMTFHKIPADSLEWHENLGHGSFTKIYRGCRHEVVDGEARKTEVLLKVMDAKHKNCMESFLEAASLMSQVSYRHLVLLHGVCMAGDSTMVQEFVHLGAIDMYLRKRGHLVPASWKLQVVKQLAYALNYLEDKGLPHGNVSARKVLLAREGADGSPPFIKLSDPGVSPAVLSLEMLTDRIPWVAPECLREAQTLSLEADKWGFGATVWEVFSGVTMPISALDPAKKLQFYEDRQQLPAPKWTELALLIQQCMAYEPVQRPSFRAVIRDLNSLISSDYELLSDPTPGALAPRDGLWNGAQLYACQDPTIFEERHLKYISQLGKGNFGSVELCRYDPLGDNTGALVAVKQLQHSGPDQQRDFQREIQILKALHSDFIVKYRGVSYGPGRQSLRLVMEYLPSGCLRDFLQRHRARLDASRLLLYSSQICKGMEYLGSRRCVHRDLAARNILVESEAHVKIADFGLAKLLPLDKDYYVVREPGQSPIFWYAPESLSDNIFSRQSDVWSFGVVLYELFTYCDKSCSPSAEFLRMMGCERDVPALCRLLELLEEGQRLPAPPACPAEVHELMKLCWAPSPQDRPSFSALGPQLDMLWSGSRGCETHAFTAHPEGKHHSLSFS
Conditions: at 0.1 µM.

In test [7] the target is T2, Tyrosine-protein kinase JAK3 (Homo sapiens). Conditions: at 1 µM.
Test [8] concerns the target Vascular endothelial growth factor receptor 2 (Homo sapiens) (UniProt P35968). The settings on record: at 0.1 µM.
Test [9] shares this target. Conditions: at 1 µM.
The target in test [10] is Mast/stem cell growth factor receptor Kit (Homo sapiens) (UniProt P10721). The settings on record: at 0.1 µM.
Test [11] shares this target. Conditions: at 1 µM.
The subject of test [12] is Mast/stem cell growth factor receptor Kit (Homo sapiens), P10721 [D816V]. Conditions: at 0.1 µM.
Test [13] shares this test system. Conditions: at 1 µM.
The test system of test [14] is Mast/stem cell growth factor receptor Kit (Homo sapiens), P10721 [T670I]. The settings on record: at 0.1 µM.
The test system is the same in test [15]. Conditions: at 1 µM.
In test [16] the test system is Mast/stem cell growth factor receptor Kit (Homo sapiens), P10721 [V560G]. The settings on record: at 0.1 µM.
For test [17] the test system is unchanged. Conditions: at 1 µM.
In test [18] the target is Tyrosine-protein kinase Lck (Homo sapiens) (UniProt P06239). Conditions: at 0.1 µM.
For test [19] the target is unchanged. Conditions: at 1 µM.
For test [20], the target named is Leukocyte tyrosine kinase receptor (Homo sapiens) (UniProt P29376). Conditions: at 0.1 µM.
Sequence of Leukocyte tyrosine kinase receptor (Homo sapiens) (P29376 whole entry): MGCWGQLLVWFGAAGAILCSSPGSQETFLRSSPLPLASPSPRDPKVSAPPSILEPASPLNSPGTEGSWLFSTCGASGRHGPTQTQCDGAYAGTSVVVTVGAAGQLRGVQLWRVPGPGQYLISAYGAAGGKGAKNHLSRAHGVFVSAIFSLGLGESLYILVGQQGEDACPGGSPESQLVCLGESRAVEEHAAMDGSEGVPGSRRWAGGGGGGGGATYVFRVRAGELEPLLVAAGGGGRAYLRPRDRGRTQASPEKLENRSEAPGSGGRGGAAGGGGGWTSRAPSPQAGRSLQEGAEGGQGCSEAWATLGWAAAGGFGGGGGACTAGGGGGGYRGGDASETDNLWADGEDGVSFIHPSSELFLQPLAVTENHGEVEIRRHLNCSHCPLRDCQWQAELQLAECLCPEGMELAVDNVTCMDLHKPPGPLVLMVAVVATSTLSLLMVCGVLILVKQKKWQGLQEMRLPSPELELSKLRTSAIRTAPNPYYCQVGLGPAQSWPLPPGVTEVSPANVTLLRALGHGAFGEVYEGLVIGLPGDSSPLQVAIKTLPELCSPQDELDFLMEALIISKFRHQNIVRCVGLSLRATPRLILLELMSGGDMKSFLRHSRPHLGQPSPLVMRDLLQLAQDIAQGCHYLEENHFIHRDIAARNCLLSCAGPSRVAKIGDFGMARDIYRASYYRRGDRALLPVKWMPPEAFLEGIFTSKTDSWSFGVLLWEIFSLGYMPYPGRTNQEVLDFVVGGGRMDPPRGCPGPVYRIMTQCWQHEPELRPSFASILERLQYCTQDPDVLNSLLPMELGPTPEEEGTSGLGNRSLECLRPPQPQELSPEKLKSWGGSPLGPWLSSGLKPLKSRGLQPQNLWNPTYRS

Sequence of Mast/stem cell growth factor receptor Kit (Homo sapiens), P10721 [D816V] (P10721 whole entry D816V): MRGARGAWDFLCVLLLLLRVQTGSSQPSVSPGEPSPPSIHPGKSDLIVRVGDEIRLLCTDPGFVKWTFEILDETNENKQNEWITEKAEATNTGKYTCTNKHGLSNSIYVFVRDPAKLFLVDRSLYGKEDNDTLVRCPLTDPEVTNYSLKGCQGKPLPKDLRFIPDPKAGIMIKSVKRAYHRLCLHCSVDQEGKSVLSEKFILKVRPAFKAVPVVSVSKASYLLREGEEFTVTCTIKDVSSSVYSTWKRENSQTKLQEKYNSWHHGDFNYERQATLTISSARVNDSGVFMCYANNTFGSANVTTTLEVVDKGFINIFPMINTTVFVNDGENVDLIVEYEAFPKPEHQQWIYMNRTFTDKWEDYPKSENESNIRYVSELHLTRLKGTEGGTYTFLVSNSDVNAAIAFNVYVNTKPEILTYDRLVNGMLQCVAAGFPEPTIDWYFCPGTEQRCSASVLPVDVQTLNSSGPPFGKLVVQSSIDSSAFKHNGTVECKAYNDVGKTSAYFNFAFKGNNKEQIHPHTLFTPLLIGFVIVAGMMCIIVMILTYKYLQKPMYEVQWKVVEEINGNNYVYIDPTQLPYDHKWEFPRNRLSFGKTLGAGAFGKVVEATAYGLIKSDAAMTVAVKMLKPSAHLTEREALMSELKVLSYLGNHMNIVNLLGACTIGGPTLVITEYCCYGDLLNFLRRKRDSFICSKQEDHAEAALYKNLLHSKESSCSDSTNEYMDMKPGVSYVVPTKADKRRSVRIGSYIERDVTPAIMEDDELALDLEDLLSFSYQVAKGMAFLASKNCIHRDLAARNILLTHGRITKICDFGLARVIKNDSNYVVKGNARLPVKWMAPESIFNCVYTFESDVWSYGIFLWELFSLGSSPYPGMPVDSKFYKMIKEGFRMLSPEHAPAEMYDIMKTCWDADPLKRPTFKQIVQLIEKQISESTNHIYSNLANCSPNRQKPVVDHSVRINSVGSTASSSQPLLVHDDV
Sequence of Tyrosine-protein kinase JAK1 (Homo sapiens) (P23458 whole entry): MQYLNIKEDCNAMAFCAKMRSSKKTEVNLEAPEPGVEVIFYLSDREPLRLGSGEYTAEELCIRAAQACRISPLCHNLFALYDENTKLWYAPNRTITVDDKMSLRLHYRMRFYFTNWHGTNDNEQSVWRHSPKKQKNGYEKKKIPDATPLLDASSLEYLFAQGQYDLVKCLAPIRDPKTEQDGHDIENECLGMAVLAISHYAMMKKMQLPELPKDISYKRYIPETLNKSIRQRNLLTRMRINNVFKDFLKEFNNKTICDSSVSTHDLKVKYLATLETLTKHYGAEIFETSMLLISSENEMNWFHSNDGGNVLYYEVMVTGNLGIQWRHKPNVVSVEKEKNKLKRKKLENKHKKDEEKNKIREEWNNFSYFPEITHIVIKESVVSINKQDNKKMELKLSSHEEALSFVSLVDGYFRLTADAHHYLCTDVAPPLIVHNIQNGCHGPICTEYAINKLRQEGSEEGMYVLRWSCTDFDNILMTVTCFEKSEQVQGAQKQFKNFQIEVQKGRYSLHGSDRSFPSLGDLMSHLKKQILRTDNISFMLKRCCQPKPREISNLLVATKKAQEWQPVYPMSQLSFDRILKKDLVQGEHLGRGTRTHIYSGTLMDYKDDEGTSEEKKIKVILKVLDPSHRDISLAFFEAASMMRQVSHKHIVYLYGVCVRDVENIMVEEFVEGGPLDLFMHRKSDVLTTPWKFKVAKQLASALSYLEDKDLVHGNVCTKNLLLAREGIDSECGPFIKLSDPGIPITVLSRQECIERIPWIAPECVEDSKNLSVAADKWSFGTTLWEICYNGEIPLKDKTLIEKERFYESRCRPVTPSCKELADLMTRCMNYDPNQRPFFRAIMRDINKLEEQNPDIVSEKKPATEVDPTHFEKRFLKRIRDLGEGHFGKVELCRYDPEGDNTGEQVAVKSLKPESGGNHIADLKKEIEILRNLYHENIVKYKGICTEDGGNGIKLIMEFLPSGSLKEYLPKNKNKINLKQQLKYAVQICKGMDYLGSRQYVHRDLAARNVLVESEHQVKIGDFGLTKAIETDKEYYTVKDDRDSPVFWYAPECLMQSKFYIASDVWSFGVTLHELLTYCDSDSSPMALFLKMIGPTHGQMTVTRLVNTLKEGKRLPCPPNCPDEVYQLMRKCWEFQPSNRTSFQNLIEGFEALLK
Sequence of Mast/stem cell growth factor receptor Kit (Homo sapiens), P10721 [V560G] (P10721 whole entry V560G): as the sequence (P10721 whole entry D816V) above, with V560G, V816D counted along it
Sequence of Tyrosine-protein kinase Lck (Homo sapiens) (P06239 2-509 limits assumed): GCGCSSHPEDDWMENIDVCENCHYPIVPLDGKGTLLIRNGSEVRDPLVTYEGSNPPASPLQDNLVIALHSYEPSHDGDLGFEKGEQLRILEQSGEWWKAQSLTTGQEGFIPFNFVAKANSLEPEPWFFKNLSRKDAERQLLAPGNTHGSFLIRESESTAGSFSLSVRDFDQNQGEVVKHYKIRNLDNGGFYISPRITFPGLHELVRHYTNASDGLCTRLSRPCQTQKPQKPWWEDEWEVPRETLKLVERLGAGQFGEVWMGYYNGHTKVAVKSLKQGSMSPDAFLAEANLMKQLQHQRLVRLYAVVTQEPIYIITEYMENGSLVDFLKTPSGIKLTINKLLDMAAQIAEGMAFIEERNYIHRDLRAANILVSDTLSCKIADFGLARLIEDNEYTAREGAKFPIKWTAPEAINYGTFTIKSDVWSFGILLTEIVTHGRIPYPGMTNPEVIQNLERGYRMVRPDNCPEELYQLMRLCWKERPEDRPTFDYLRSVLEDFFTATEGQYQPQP
Sequence of Vascular endothelial growth factor receptor 2 (Homo sapiens) (P35968 whole entry): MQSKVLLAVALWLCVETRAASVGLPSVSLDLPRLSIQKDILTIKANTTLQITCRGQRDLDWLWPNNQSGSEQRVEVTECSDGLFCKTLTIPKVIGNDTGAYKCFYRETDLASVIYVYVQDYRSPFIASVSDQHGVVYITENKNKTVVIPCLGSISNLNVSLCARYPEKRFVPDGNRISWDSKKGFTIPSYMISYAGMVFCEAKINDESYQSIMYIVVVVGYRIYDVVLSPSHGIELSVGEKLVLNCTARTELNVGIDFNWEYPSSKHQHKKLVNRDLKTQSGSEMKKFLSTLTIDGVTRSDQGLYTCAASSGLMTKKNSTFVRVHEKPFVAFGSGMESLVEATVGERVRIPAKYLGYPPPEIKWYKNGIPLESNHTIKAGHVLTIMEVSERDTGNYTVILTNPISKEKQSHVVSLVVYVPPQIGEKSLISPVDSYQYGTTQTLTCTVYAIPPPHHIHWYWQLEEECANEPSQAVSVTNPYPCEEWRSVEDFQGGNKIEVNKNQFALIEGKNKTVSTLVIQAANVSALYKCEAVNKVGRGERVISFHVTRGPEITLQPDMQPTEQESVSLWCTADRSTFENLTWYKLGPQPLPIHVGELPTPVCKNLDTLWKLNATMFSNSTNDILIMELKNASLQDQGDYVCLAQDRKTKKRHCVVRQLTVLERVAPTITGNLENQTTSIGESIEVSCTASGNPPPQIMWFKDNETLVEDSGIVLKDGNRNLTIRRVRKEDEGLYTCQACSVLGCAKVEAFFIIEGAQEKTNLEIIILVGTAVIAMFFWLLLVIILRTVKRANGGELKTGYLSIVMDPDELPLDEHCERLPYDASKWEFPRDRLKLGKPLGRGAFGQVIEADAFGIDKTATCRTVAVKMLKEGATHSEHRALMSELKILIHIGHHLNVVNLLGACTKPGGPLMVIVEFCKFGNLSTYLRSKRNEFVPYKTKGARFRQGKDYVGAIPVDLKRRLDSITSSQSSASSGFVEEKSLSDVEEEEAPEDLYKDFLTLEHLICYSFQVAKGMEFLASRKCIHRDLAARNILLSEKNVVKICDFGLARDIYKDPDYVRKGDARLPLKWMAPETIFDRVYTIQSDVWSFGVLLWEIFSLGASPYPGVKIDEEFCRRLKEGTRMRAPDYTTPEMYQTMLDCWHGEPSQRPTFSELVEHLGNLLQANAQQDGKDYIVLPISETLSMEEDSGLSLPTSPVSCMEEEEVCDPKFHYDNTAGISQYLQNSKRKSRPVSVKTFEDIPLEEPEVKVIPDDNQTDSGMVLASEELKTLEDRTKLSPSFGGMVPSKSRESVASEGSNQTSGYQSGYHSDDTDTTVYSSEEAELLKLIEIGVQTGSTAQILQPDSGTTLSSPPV
Sequence of Mast/stem cell growth factor receptor Kit (Homo sapiens), P10721 [T670I] (P10721 whole entry T670I): as the sequence (P10721 whole entry D816V) above, with T670I, V816D counted along it
Sequence of Mast/stem cell growth factor receptor Kit (Homo sapiens) (P10721 whole entry): as the sequence (P10721 whole entry D816V) above, with V816D counted along it

Regarding `COc1ccc2cc(-c3c(-c4ccncc4)nc(-c4ccc(S(C)(=O)=O)cc4C)n3C)ccc2c1`, the inhibition (as a rule, the relative decrease from the control value, in per cent) was 1.36% in test [1]; 5.05% in [2]; 11.1% in test [3]; 1.62% in test [4]; 1.45% in test [5]; -0.96% in test [6]. The inhibition in test [7] is -0.93%; in [8], 10.7%; in [9], 47.8%; in test [10], 5.09%; in [11], 4.85%; in [12] it was 1.65%. The inhibition in [13] is 4.38%; in [14], 2.6%; in [15], 4.5%; in test [16], 1.82%; in test [17], -0.08%; in test [18], 1.82%. Moreover, the inhibition is 8.97% in [19] and 3.22% in test [20].
Regarding `FC(F)(F)c1cccc(Nc2nccc(-c3cnn4nc(-c5ccccc5)ccc34)n2)c1`, the inhibition was 3.33% in [1]; -0.86% in test [2]; 0.5% in [3]; -0.15% in test [4]; 0.22% in test [5]; -1.84% in test [6]. Moreover, the inhibition in test [7] is -0.12%; in [8], 0.05%; in test [9], 6.02%; in test [10], 5.78%; in [11], 37.3%; in [12], 1.06%. Further, the inhibition in test [13] was 0.54%; in test [14], 1.8%; in [15] it was 5.77%; in [16] it was -2.09%; in [17], 1.67%; in test [18] it was 1.68%. Moreover, the inhibition turned out to be 2.24% in test [19] and 0.59% in test [20].
Regarding `CCS(=O)(=O)c1ccc(OC)c(Nc2ncc(-c3ccccc3Cl)o2)c1`, the inhibition was 1.73% in test [1]; 5.17% in test [2]; -2.96% in [3]; 1.84% in test [4]; 0.94% in test [5]; 0.9% in [6]. Moreover, the inhibition in test [7] stood at 4.04%; in test [8] it was 8.35%; in [9], 33.8%; in test [10] it was 17.3%; in [11] it was 85.2%; in test [12], 0.9%. Besides, the inhibition in test [13] amounted to 0.58%; in test [14], 0.14%; in [15] it was 24.3%; in test [16], 3.4%; in test [17] it was 8.88%; in test [18], 4.24%. In addition, the figures for the inhibition in test [19] and in [20] were 10.2% and 1.67%, respectively.
As to `COc1ccc(-c2ccc3c(NC(=O)C4CC4)n[nH]c3n2)cc1`, the inhibition in test [1] is 2.25%; in test [2], 2.09%; in test [3], 10.9%; in [4] it was -0.18%; in [5], -0.27%; in test [6] it was -1%. Also, the inhibition in test [7] worked out at 0.12%; in [8], 0.66%; in [9] it was 3.4%; in test [10], 0.69%; in test [11], 6.98%; in test [12] it was 3.21%. In addition, the inhibition was 2.92% in [13]; 0.56% in test [14]; 3.21% in [15]; 4.61% in [16]; 2.87% in [17]; -0.02% in [18]. In addition, the inhibition in test [19] was 3.64%; in test [20] it was 1.94%.
On to `CCc1ccc(Oc2nccc(-c3c(-c4ccc(F)cc4)ncn3C3CCNCC3)n2)cc1`, for which the inhibition in test [1] was 2.38%; in test [2] it was 4.16%; in test [3], 4.5%; in test [4] it was 1.64%; in test [5] it was 2.94%; in test [6], -1.25%. Also, the inhibition in test [7] was -0.22%; in [8] it was 5.19%; in test [9], 13.5%; in [10] it was 4.71%; in test [11], 3.31%; in [12], 4.91%. For the same molecule, the inhibition was 1.86% in test [13]; 2.54% in test [14]; 2.33% in test [15]; -1.42% in [16]; -1.63% in [17]; 3.37% in test [18]. Moreover, the inhibition stood at 6.55% in test [19] and 2.71% in test [20].
For the molecule `Nc1nccc(-c2c(-c3ccc(F)cc3)ncn2C2CCC(O)CC2)n1` (stereo not given), the inhibition in [1] is 0.63%; in test [2] it was -6.08%; in test [3], -2.41%; in test [4], -0.54%; in test [5] it was -0.27%; in test [6], 1.29%. Moreover, the inhibition was 2.69% in [7]; 2.29% in test [8]; 17.2% in test [9]; -1.79% in [10]; 17.1% in [11]; -2.57% in [12]. Besides, the inhibition in test [13] was 1.44%; in test [14] it was -0.22%; in [15], -0.69%; in [16], 1.44%; in test [17], 5.14%; in [18] it was 3.6%. Moreover, the inhibition in test [19] was 29.2%; in [20], -1.37%.
Regarding `NC(=O)c1cc(-c2ccncc2)cc(-c2ccccc2)c1N`, the inhibition was 1.74% in [1]; 6.03% in test [2]; 4.31% in test [3]; 2.14% in test [4]; 1.86% in [5]; -1.25% in [6]. The inhibition in [7] was -1.1%; in [8] it was 3.91%; in test [9], 10.7%; in test [10] it was 23%; in [11], 75.5%; in test [12] it was 6.4%. Moreover, the inhibition was determined as 6.94% in test [13]; 3.99% in test [14]; 4.83% in test [15]; 2.91% in test [16]; 25.1% in test [17]; 7.95% in test [18]. Besides, the inhibition in test [19] was 41.6%; in test [20], 5.44%.
